# Reference: the supplement of paper PMC12282887
# ± gives the standard deviation of the averaged measurements.
# How the values were obtained:
# Experiment in all cases: promoter activity interaction Z-score (Lux/OD deviation from empty-vector control); higher = stronger promoter induction by the compound
# [1] = tested on: E. coli BW25113 acrABp lux reporter
# Outline: (§1)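 Low-copy luxCDABE promoter reporters were carried by E. coli BW25113, either wild type or lacking one of three genes, grown in 40 µl LB Lennox in 384-well plates at 37°C. Each compound was run at four 1:2 dilutions in biological duplicates, with OD600 and luminescence read every 30 min for 12 h. Integration used 0–8 h for wild type and 1–9 h for deletion strains, and wells under 10% of the median growth value were removed. Luminescence normalised to growth was fitted against a control, and the Z-transformed residual is the score.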
# [2] = tested on: E. coli BW25113 marRABp lux reporter
# Outline: as §1
# [3] = tested on: E. coli BW25113 micFp lux reporter
# Outline: as §1
# [4] = tested on: E. coli BW25113 ompFp lux reporter
# Outline: as §1
# [5] = tested on: E. coli BW25113 robp lux reporter
# Outline: as §1
# [6] = tested on: E. coli BW25113 soxSp lux reporter
# Outline: as §1
# [7] = 0.45 µg/ml, genetic background: wild type
# [8] = 0.45 µg/ml, genetic background: ΔmarA
# [9] = 0.45 µg/ml, genetic background: Δrob
# [10] = 0.45 µg/ml, genetic background: ΔsoxS
# [11] = 0.89 µg/ml, genetic background: wild type
# [12] = 0.89 µg/ml, genetic background: ΔmarA
# [13] = 0.89 µg/ml, genetic background: Δrob
# [14] = 0.89 µg/ml, genetic background: ΔsoxS
# [15] = 1.8 µg/ml, genetic background: wild type
# [16] = 1.8 µg/ml, genetic background: ΔmarA
# [17] = 1.8 µg/ml, genetic background: Δrob
# [18] = 1.8 µg/ml, genetic background: ΔsoxS
# [19] = 3.6 µg/ml, genetic background: wild type
# [20] = 3.6 µg/ml, genetic background: ΔmarA
# [21] = 3.6 µg/ml, genetic background: ΔsoxS
# [22] = 3.6 µg/ml, genetic background: Δrob
structure (smiles),measurement,setting,value
O=C1CN(/N=C/c2ccc([N+](=O)[O-])o2)C(=O)N1 [Nitrofurantoin],promoter activity interaction Z-score,[1]; [7],0.0114 ± 0.17
same,promoter activity interaction Z-score,[1]; [8],0.119 ± 1.2
same,promoter activity interaction Z-score,[1]; [9],0.336 ± 0.34
same,promoter activity interaction Z-score,[1]; [10],0.0185 ± 0.49
same,promoter activity interaction Z-score,[1]; [11],-0.124 ± 0.043
same,promoter activity interaction Z-score,[1]; [12],0.483 ± 1.2
same,promoter activity interaction Z-score,[1]; [13],0.267 ± 0.28
same,promoter activity interaction Z-score,[1]; [14],-0.258 ± 0.11
same,promoter activity interaction Z-score,[1]; [15],0.24 ± 0.28
same,promoter activity interaction Z-score,[1]; [16],-0.0961 ± 0.62
same,promoter activity interaction Z-score,[1]; [17],0.562 ± 0.54
same,promoter activity interaction Z-score,[1]; [18],0.221 ± 0.13
same,promoter activity interaction Z-score,[1]; [19],5.63 ± 1.8
same,promoter activity interaction Z-score,[1]; [20],1.31 ± 1.1
same,promoter activity interaction Z-score,[1]; [21],1.31
same,promoter activity interaction Z-score,[2]; [7],0.183 ± 0.32
same,promoter activity interaction Z-score,[2]; [8],0.105 ± 0.23
same,promoter activity interaction Z-score,[2]; [9],0.131 ± 0.13
same,promoter activity interaction Z-score,[2]; [10],0.198 ± 0.24
same,promoter activity interaction Z-score,[2]; [11],0.503 ± 0.047
same,promoter activity interaction Z-score,[2]; [12],0.249 ± 0.27
same,promoter activity interaction Z-score,[2]; [13],0.252 ± 0.052
same,promoter activity interaction Z-score,[2]; [14],0.0792 ± 0.11
same,promoter activity interaction Z-score,[2]; [15],1.04 ± 0.38
same,promoter activity interaction Z-score,[2]; [16],0.658 ± 0.16
same,promoter activity interaction Z-score,[2]; [17],1.16 ± 0.11
same,promoter activity interaction Z-score,[2]; [18],0.447 ± 0.016
same,promoter activity interaction Z-score,[2]; [19],7.36 ± 0.64
same,promoter activity interaction Z-score,[2]; [20],4.45 ± 1.7
same,promoter activity interaction Z-score,[2]; [22],12.8 ± 0.43
same,promoter activity interaction Z-score,[2]; [21],12.2
same,promoter activity interaction Z-score,[3]; [7],-0.201 ± 0.35
same,promoter activity interaction Z-score,[3]; [8],-0.0627 ± 0.036
same,promoter activity interaction Z-score,[3]; [9],-0.0214 ± 0.074
same,promoter activity interaction Z-score,[3]; [10],0.0613 ± 0.061
same,promoter activity interaction Z-score,[3]; [11],-0.0281 ± 0.071
same,promoter activity interaction Z-score,[3]; [12],0.0181 ± 0.016
same,promoter activity interaction Z-score,[3]; [13],0.0629 ± 0.06
same,promoter activity interaction Z-score,[3]; [14],-0.168 ± 0.14
same,promoter activity interaction Z-score,[3]; [15],-0.0112 ± 0.03
same,promoter activity interaction Z-score,[3]; [16],-0.163 ± 0.13
same,promoter activity interaction Z-score,[3]; [17],0.113 ± 0.19
same,promoter activity interaction Z-score,[3]; [18],0.261 ± 0.17
same,promoter activity interaction Z-score,[3]; [19],-0.0667 ± 0.48
same,promoter activity interaction Z-score,[3]; [20],-0.232 ± 0.11
same,promoter activity interaction Z-score,[3]; [22],1.15 ± 0.47
same,promoter activity interaction Z-score,[3]; [21],0.96
same,promoter activity interaction Z-score,[4]; [7],-0.15 ± 0.13
same,promoter activity interaction Z-score,[4]; [8],-0.453 ± 0.32
same,promoter activity interaction Z-score,[4]; [9],-0.0497 ± 0.041
same,promoter activity interaction Z-score,[4]; [10],0.0722 ± 0.049
same,promoter activity interaction Z-score,[4]; [11],-0.0847 ± 0.24
same,promoter activity interaction Z-score,[4]; [12],-0.089 ± 0.056
same,promoter activity interaction Z-score,[4]; [13],-0.35 ± 0.18
same,promoter activity interaction Z-score,[4]; [14],-0.556 ± 0.079
same,promoter activity interaction Z-score,[4]; [15],-0.226 ± 0.099
same,promoter activity interaction Z-score,[4]; [16],-0.21 ± 0.076
same,promoter activity interaction Z-score,[4]; [17],0.603 ± 0.17
same,promoter activity interaction Z-score,[4]; [18],0.0583 ± 0.32
same,promoter activity interaction Z-score,[4]; [19],-2.5
same,promoter activity interaction Z-score,[4]; [20],1.3 ± 0.68
same,promoter activity interaction Z-score,[4]; [22],3.89
same,promoter activity interaction Z-score,[4]; [21],-0.534
same,promoter activity interaction Z-score,[5]; [7],0.114 ± 0.034
same,promoter activity interaction Z-score,[5]; [8],0.455 ± 0.074
same,promoter activity interaction Z-score,[5]; [9],0.575 ± 0.24
same,promoter activity interaction Z-score,[5]; [10],0.737 ± 0.98
same,promoter activity interaction Z-score,[5]; [11],0.053 ± 0.093
same,promoter activity interaction Z-score,[5]; [12],1.12 ± 0.13
same,promoter activity interaction Z-score,[5]; [13],-0.308 ± 0.14
same,promoter activity interaction Z-score,[5]; [14],0.326 ± 0.87
same,promoter activity interaction Z-score,[5]; [15],-0.109 ± 0.28
same,promoter activity interaction Z-score,[5]; [16],-0.423 ± 0.23
same,promoter activity interaction Z-score,[5]; [17],-0.197 ± 0.6
same,promoter activity interaction Z-score,[5]; [18],0.0845 ± 0.42
same,promoter activity interaction Z-score,[5]; [19],-0.125 ± 0.22
same,promoter activity interaction Z-score,[5]; [20],-0.424 ± 0.58
same,promoter activity interaction Z-score,[5]; [21],0.453 ± 1.5
same,promoter activity interaction Z-score,[6]; [7],0.0106 ± 0.12
same,promoter activity interaction Z-score,[6]; [8],-0.137 ± 0.086
same,promoter activity interaction Z-score,[6]; [9],-0.0668 ± 0.14
same,promoter activity interaction Z-score,[6]; [10],0.0402 ± 0.15
same,promoter activity interaction Z-score,[6]; [11],0.102 ± 0.0085
same,promoter activity interaction Z-score,[6]; [12],0.0915 ± 0.093
same,promoter activity interaction Z-score,[6]; [13],0.0454 ± 0.22
same,promoter activity interaction Z-score,[6]; [14],0.0812 ± 0.0067
same,promoter activity interaction Z-score,[6]; [15],0.0189 ± 0.12
same,promoter activity interaction Z-score,[6]; [16],-0.113 ± 0.12
same,promoter activity interaction Z-score,[6]; [17],-0.00251 ± 0.13
same,promoter activity interaction Z-score,[6]; [18],0.294 ± 0.093
